Laboratory results reported in PubChem BioAssay.
Results filed as inconclusive are left out. Active and inactive are the calls of the source.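 How the source made its calls, unless noted: active means inhibition above 50%, about 3 SD of the validation set; inactive means the rest.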

Legend:
[1] = yeast TOR pathway RPL19A-GFP modulators, primary screen, cell-based, S. cerevisiae, multiplex flow cytometry (AID 1862; in the data active means percent of DMSO control GFP below about 86%;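 further: lower values mimic rapamycin by blocking the RPL19A rise seen in DMSO cells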); settings: S. cerevisiae RPL19A-GFP strain, flow cytometry fluorescence, 3 h; at 10 µM; stronger effect = lower value
[2] = modulators of MEP2-GFP levels in yeast, primary screen, S. cerevisiae, multiplex flow cytometry (AID 1867;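 active means GFP response, as percent of the DMSO control, above the screen-wide mean plus 3 SD, about 139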;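 further: median GFP channel fluorescence of barcode-gated MEP2-GFP cells measured by flow cytometry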); settings: S. cerevisiae MEP2-GFP strain, 3 h, at 10 µM, stronger effect = higher value, 100% means same as DMSO wells
[3] = modulators of CIT2-GFP expression in yeast, primary screen, S. cerevisiae, GFP fusion, multiplex flow cytometry (AID 1870;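 active means percent response above a set limit, the screen-wide mean plus 3 SD, cut at about 130% in these data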;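 further: barcoded CIT2-GFP strain pooled with four other GFP strains with rapamycin as positive control; median GFP fluorescence per well over plate mean of DMSO wells so 100% = DMSO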); settings: 3 h, at 10 µM, stronger effect = higher value
[4] = modulators of LAP4-GFP expression in yeast, primary screen, S. cerevisiae, multiplex flow cytometry (AID 1873;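 active means GFP signal, as percent of the solvent control, above the screen mean plus 3 SD, about 149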); settings: 3 h, at 10 µM, stronger effect = higher value
[5] = inhibitors of CD8+ T cell-vesicle binding, pilot screen, LFA-1/ICAM-1 modulator project, MLPCN validation set, flow cytometry (AID 2523;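 active means response below a set limit, under 55% cells CD8-positive and vesicle-bound, and CD8 cells' 90th-percentile brightness under 279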;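 on vesicle binding response: mean PE anti-B7-1 fluorescence of CD8+ cells relative to row control; 100% = QL9-loaded vesicles with DMSO vehicle in the same plate row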); settings: 2C mouse CD8+ T cells, at 7 µM, stronger effect = lower value; double positive events: measured here: CD8+/vesicle+ event percentage
[6] = molecular target: Integrin beta-1 (Homo sapiens) + Integrin alpha-4 (Homo sapiens) (UniProt P13612+P05556); test: inhibition of HUTS-21 binding to VLA-4, pilot screen, VLA-4 allosteric modulator project, U937 cells, HUTS-21 mAb, flow cytometry, validation set (AID 2674); settings: HUTS-21 LIBS mAb binding, at 6.7 µM, stronger effect = higher value, binding induced by LDV ligand;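 further: antibody binding induced by the VLA-4 ligand LDV present at three times its Kd; 0% = LDV ligand with antibody and no compound and 100% = antibody without LDV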
Sequence of Integrin beta-1 (Homo sapiens) + Integrin alpha-4 (Homo sapiens) (P05556 whole entry, looked up): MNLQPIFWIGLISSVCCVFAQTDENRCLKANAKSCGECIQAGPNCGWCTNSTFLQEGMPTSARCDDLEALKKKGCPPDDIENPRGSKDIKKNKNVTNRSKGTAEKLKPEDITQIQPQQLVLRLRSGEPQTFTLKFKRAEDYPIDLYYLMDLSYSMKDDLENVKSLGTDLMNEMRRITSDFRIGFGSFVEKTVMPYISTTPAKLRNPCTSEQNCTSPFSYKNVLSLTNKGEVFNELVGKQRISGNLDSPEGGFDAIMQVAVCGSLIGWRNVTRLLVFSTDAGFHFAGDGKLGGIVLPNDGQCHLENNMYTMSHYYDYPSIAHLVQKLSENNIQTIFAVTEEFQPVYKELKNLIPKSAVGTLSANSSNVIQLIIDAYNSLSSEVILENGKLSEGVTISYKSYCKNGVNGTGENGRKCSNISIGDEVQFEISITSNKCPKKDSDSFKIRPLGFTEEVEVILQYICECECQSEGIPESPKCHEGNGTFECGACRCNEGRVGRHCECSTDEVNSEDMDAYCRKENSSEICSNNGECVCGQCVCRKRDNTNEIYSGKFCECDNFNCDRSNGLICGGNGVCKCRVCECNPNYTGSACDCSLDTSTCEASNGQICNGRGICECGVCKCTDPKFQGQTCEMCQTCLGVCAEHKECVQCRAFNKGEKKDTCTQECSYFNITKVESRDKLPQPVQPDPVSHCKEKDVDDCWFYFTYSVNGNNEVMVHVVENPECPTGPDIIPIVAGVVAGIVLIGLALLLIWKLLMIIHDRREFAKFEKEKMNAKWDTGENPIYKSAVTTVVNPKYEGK
Sequence of Integrin beta-1 (Homo sapiens) + Integrin alpha-4 (Homo sapiens) (P13612 whole entry, looked up): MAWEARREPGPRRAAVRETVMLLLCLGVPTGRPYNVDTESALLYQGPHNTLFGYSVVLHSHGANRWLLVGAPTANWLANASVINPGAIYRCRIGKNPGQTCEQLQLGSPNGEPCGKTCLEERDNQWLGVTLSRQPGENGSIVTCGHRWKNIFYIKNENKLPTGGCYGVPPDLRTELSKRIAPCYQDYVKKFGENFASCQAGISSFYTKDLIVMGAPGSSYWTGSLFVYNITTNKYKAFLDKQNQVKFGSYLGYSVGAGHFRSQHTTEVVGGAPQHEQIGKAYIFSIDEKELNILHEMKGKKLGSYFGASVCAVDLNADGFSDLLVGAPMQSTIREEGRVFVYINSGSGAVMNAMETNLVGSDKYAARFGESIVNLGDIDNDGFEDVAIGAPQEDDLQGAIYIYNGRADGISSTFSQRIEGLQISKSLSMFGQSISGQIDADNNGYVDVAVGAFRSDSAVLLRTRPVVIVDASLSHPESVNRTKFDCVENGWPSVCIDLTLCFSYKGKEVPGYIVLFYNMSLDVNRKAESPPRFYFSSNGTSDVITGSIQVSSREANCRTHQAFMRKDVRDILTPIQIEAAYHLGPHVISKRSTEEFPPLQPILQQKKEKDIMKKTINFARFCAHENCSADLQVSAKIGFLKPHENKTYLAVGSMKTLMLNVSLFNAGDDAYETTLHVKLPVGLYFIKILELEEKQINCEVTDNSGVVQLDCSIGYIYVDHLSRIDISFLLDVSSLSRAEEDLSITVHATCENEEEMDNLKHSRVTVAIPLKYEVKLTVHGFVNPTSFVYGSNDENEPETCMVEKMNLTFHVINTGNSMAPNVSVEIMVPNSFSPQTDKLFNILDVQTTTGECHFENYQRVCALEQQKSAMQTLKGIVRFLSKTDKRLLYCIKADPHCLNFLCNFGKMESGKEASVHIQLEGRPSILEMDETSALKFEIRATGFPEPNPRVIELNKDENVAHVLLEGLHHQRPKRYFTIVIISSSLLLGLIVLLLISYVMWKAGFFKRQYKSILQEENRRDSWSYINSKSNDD

[7] = superoxide lowering in aged yeast cells, pilot screen, validation compound set (AID 2706;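 active means superoxide response below 65% of plate, a cut near 3 SD across the whole screen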;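 further: yeast exposed to compound for one week at 30 degrees C before staining; 100% = mean of all compound wells on the same plate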); settings: S. cerevisiae aging, superoxide DHE fluorescence; at 10 µM, stronger effect = lower value
[8] = molecular target: Beta-adrenergic receptor kinase 1 (Homo sapiens) (UniProt P25098); test: GRK2 binders displacing RNA aptamer, biochemical, validation, human GRK2, bead flow cytometry (AID 488806;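 active means aptamer binding inhibition above 30%, about 3 SD of noise from non-fluorescent compounds; inactive means inhibition at or below 30%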); settings: bead-bound GRK2, FAM-aptamer displacement, at 10 µM, stronger effect = higher value
Sequence of Beta-adrenergic receptor kinase 1 (Homo sapiens) (P25098 whole entry, looked up): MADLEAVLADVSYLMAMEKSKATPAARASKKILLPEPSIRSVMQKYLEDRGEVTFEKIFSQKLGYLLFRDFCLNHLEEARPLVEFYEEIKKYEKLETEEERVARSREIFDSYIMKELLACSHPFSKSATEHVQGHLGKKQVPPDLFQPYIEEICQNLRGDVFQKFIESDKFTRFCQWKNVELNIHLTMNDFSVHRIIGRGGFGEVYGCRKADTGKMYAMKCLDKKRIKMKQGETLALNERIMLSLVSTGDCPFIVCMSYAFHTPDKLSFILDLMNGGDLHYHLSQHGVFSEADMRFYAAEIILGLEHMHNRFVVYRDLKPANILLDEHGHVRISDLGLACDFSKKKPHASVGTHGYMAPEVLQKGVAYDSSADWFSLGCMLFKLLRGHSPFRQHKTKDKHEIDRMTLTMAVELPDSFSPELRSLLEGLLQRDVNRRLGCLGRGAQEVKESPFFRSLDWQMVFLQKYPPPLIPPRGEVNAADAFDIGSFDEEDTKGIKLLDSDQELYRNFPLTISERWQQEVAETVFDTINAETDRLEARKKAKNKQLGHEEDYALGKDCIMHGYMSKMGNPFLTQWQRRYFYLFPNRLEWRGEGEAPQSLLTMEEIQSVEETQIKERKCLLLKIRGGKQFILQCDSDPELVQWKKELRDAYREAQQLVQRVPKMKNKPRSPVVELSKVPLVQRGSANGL

[9] = molecular target: Beta-2 adrenergic receptor (Homo sapiens) (UniProt P07550); test: beta2AR agonists driving receptor internalization, pilot screen, cell-based, FAP fluorogen, flow cytometry, validation set (AID 504459;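 active means percent response above 42, roughly 3 SD of non-fluorescent test compounds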;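 further: agonist-driven loss of surface beta2AR via internalization measured by FAP dye flow cytometry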); settings: Am2.2-beta2AR cells, FAP surface receptor flow cytometry; at 10 µM; stronger effect = higher value
Sequence of Beta-2 adrenergic receptor (Homo sapiens) (P07550 whole entry, looked up): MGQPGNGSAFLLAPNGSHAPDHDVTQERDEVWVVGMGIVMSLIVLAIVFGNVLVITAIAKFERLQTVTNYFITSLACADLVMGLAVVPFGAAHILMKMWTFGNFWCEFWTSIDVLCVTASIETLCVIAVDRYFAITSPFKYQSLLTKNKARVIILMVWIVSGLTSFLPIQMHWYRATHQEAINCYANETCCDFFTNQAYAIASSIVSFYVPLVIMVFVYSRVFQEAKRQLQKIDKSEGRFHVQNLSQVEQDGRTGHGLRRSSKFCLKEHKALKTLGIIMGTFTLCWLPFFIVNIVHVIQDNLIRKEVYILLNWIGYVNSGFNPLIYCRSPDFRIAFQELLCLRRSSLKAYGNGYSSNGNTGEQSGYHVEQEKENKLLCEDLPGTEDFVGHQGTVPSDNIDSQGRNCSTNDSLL

[10] = molecular target: AP-2 complex subunit beta (Homo sapiens) (UniProt P63010); test: inhibitors of arrestin peptide binding to AP2, pilot screen, biochemical, validation set, GST-AP2 beads, flow cytometry (AID 504541;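 active means inhibition above 54%, about 3 SD of non-fluorescent compounds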;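 further: AP2 carries R879A mutation and is captured from E. coli lysate; bead-bound FITC arrestin peptide fluorescence measuring arrestin peptide binding to AP2; 0% = DMSO wells and 100% = excess unlabeled arrestin peptide control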); settings: FITC arrestin peptide, at 10 µM, stronger effect = higher value, AP2 beta2 appendage fragment, R879A mutant
Sequence of AP-2 complex subunit beta (Homo sapiens) (P63010 whole entry, looked up, the tested form may be a part, one chain of several): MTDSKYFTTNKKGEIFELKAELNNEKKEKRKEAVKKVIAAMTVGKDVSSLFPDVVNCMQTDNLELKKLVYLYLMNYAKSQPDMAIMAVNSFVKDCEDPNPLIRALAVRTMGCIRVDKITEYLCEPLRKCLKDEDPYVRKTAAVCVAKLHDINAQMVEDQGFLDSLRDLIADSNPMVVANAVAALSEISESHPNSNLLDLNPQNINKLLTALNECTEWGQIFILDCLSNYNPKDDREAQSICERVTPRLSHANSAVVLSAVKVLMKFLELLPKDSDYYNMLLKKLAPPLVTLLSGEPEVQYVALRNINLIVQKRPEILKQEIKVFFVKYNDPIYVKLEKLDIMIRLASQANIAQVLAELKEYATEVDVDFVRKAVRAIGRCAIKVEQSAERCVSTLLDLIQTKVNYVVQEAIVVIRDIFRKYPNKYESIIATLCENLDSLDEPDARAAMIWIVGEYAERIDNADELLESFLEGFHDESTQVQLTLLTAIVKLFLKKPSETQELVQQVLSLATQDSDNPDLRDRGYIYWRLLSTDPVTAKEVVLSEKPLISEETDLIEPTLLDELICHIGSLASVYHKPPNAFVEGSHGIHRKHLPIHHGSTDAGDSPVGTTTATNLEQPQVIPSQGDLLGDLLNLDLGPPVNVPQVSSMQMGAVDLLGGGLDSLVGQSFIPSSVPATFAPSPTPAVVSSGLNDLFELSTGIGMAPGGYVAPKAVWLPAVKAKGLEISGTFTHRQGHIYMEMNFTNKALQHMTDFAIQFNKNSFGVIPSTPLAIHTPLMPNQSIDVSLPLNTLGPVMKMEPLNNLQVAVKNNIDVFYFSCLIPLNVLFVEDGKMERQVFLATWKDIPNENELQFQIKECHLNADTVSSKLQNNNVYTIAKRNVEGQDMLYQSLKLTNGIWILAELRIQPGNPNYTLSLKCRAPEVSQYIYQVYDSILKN

[11] = yeast V-ATPase proton transport modulators, S. cerevisiae, pHLuorin, HTS validation (AID 504600; in the data active means response above about 15%;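 further: plate controls were DMSO for no effect and reference compound for full effect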); settings: S. cerevisiae pHLuorin cytosolic pH, at 10 µM, stronger effect = higher value
[12] = tested on: anti-desmoglein-3 scFv antibody binding to human DSG3; test: inhibitors of anti-DSG3 scFv binding to DSG3, pilot screen, biochemical, validation compound set, bead-based, flow cytometry (AID 588368;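 active means binding below the plate cutoff, the plate median minus 3 SD, with a reading above zero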;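 further: signal is the median channel fluorescence of bead-bound GFP antibody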); settings: Protein G beads, DSG3-Fc, scFv-GFP binding, at 10 µM, stronger effect = lower value
[13] = inhibitors of fungal efflux pumps CDR1, CDR2, MDR1, pilot screen, validation compound set, multiplex, phenotypic (AID 588506;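 active means efflux inhibition above 0.42, the validation set average plus 4 SD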;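 further: Nile Red retained in cells so higher fluorescence means more efflux inhibition; 0 = negative control wells and 1 = enniatin B 25 µM full block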); settings: S. cerevisiae pump-expressing triplex, Nile Red efflux flow cytometry; at 10 µM; stronger effect = higher value; the pumps come from Candida albicans
[14] = molecular target: ATP-binding cassette sub-family B member 6 (Homo sapiens) (UniProt Q9NP58); test: ABCB6 transporter inhibitors, pilot screen, K562-ABCB6 cells, flow cytometry, validation set (AID 588550;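 active means inhibition above the screen-wide mean plus 3 SD, about 51%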;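 further: 0% = DMSO wells and 100% = benzethonium chloride 70 µM positive control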); settings: K562-ABCB6 porphyrin accumulation, 1 h, at 10 µM, stronger effect = higher value
Sequence of ATP-binding cassette sub-family B member 6 (Homo sapiens) (Q9NP58 whole entry, looked up): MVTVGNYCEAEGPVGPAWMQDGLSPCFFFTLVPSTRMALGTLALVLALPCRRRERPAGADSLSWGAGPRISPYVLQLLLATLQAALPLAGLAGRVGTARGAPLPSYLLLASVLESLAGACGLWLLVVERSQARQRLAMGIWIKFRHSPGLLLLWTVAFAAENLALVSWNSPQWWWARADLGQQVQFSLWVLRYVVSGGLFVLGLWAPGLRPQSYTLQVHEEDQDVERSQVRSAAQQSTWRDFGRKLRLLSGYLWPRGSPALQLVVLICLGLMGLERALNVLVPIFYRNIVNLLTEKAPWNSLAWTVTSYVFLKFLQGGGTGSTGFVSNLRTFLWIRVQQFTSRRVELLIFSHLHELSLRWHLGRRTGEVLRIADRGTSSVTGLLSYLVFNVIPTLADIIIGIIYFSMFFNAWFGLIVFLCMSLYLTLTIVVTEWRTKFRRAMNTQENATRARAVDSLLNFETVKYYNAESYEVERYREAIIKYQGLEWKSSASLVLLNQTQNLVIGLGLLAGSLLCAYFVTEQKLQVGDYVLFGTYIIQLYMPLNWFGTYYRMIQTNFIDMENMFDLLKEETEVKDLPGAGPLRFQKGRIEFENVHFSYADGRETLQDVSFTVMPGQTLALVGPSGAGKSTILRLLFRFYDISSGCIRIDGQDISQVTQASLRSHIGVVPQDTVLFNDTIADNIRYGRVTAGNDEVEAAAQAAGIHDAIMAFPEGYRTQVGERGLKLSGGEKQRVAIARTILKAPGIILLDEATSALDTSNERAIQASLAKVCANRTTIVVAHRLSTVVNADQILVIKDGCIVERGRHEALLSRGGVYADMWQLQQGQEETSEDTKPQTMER

[15] = promoters of myeloid differentiation in arrested cells, primary screen, cell-based, GFP/MAC1 double positive, flow cytometry, validation set (AID 588685;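 active means differentiation response of at least 50%, scaled between solvent and reference control, from cells with both markers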;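 further: compound exposure lasts four days before antibody staining and flow analysis; 0% = DMSO wells and 100% = 5 µM fulvestrant positive control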); settings: ER-HoxA9 marrow cells, stronger effect = higher value, normalized: vehicle 0, fulvestrant 100

COc1ccc(C(=O)Nc2ccccc2C(=O)NCCCn2ccnc2)cc1
inactive: percent of DMSO control GFP [1] 91.3% | GFP response vs DMSO [2] 115% | percent response of DMSO control [3] 93.9% | GFP response vs DMSO [4] 75.4% | vesicle binding response [5] 82.8% | inhibition [6] 1.61% | superoxide response (% of plate) [7] 101% | aptamer binding inhibition [8] 5% | response [9] -7.51% | inhibition [10] 7.74% | response [11] -1.7% | binding (% of control) [12] 104% | efflux inhibition (fraction of control) [13] 0.23 | inhibition [14] 12% | differentiation response [15] -4.91%
59.2%: double positive events [5]

OC[C@H]1O[C@@H](n2cnc3c(Nc4ccccc4)ncnc32)[C@H](O)[C@@H]1O
inactive: percent of DMSO control GFP [1] 92.4% | GFP response vs DMSO [2] 118% | percent response of DMSO control [3] 112% | GFP response vs DMSO [4] 73.2% | vesicle binding response [5] 139% | inhibition [6] -9.06% | superoxide response (% of plate) [7] 110% | aptamer binding inhibition [8] 1% | response [9] -8.38% | inhibition [10] -2.59% | response [11] -0.49% | binding (% of control) [12] 103% | efflux inhibition (fraction of control) [13] 0.3 | inhibition [14] 10% | differentiation response [15] 2.46%
62.8%: double positive events [5]

COc1cc(/C=C/C(=O)N2CCCC2)cc(OC)c1OC
61.5%: double positive events [5]
inactive: percent of DMSO control GFP [1] 106% | percent response of DMSO control [3] 107% | GFP response vs DMSO [4] 76.9% | vesicle binding response [5] 29.3% | inhibition [6] 6.81% | superoxide response (% of plate) [7] 95.8% | aptamer binding inhibition [8] 5% | response [9] -5.19% | inhibition [10] -0.17% | response [11] 0.86% | binding (% of control) [12] 95.1% | efflux inhibition (fraction of control) [13] 0.02 | inhibition [14] -1% | differentiation response [15] 12.9%

C[C@]12C=CC(=O)C=C1CCC1C3CC[C@](O)(C(=O)CO)[C@@]3(C)CC3OC312 (stereo not given in full)
active: inhibition [14] 113%
inactive: percent of DMSO control GFP [1] 102% | percent response of DMSO control [3] 95.8% | GFP response vs DMSO [4] 85.4% | vesicle binding response [5] 298% | inhibition [6] 5.03% | superoxide response (% of plate) [7] 87.7% | aptamer binding inhibition [8] 2% | response [9] 2.49% | inhibition [10] -1.32% | response [11] -0.61% | binding (% of control) [12] 102% | efflux inhibition (fraction of control) [13] 0.22 | differentiation response [15] -13.6%
76.1%: double positive events [5]

CC1CNCCN1S(=O)(=O)c1cccc2cnccc12 (stereo not given)
62.9%: double positive events [5]
inactive: percent of DMSO control GFP [1] 95% | percent response of DMSO control [3] 104% | GFP response vs DMSO [4] 111% | vesicle binding response [5] 918% | inhibition [6] 17.2% | superoxide response (% of plate) [7] 91.3% | aptamer binding inhibition [8] 3% | response [9] -6.28% | inhibition [10] -9.84% | response [11] 1.37% | binding (% of control) [12] 96.3% | efflux inhibition (fraction of control) [13] -0.07 | inhibition [14] 2% | differentiation response [15] 14.9%

Cc1ccc(NCCC(=O)c2ccccc2)cc1Cl
63%: double positive events [5]
inactive: percent of DMSO control GFP [1] 86.2% | GFP response vs DMSO [2] 110% | percent response of DMSO control [3] 110% | GFP response vs DMSO [4] 78.7% | vesicle binding response [5] 171% | inhibition [6] 28.8% | superoxide response (% of plate) [7] 99.7% | aptamer binding inhibition [8] 2% | response [9] 2.53% | inhibition [10] -12.3% | response [11] 2.25% | binding (% of control) [12] 98% | efflux inhibition (fraction of control) [13] -0.24 | inhibition [14] 10% | differentiation response [15] -0.82%

O=C1OC(=O)C2C1[C@@H]1CC[C@H]2O1 (stereo not given in full)
60.8%: double positive events [5]
inactive: percent of DMSO control GFP [1] 96.6% | GFP response vs DMSO [2] 103% | percent response of DMSO control [3] 118% | GFP response vs DMSO [4] 72.6% | vesicle binding response [5] 195% | inhibition [6] -8.09% | superoxide response (% of plate) [7] 94.4% | aptamer binding inhibition [8] 3% | response [9] -8.34% | inhibition [10] -1.78% | response [11] -0.92% | binding (% of control) [12] 107% | efflux inhibition (fraction of control) [13] -0.24 | inhibition [14] 7% | differentiation response [15] -0.82%

CC(=O)OCC1OC(n2ccc(=O)[nH]c2=O)C(O)C1O (stereo not given)
inactive: percent of DMSO control GFP [1] 100% | percent response of DMSO control [3] 122% | GFP response vs DMSO [4] 102% | vesicle binding response [5] 42.8% | inhibition [6] -12.9% | superoxide response (% of plate) [7] 97.6% | aptamer binding inhibition [8] 1% | response [9] -2% | inhibition [10] -6.88% | response [11] -3.65% | binding (% of control) [12] 97.7% | efflux inhibition (fraction of control) [13] -0.26 | inhibition [14] 9% | differentiation response [15] -1.71%
60.2%: double positive events [5]

COc1cc(C2C(C(=O)c3ccc(C)o3)=C(O)C(=O)N2Cc2cccnc2)ccc1O (stereo not given)
68.3%: double positive events [5]
inactive: percent of DMSO control GFP [1] 102% | GFP response vs DMSO [2] 119% | percent response of DMSO control [3] 106% | GFP response vs DMSO [4] 81.4% | vesicle binding response [5] 171% | inhibition [6] 2.58% | superoxide response (% of plate) [7] 110% | aptamer binding inhibition [8] 2% | response [9] -8.26% | inhibition [10] -5.82% | response [11] 4.05% | binding (% of control) [12] 99.4% | efflux inhibition (fraction of control) [13] 0.34 | inhibition [14] 9% | differentiation response [15] -0.82%

O=C1C2C3C=CC(C4CC34)C2C(=O)N1/N=C/c1ccc(-c2ccc([N+](=O)[O-])cc2)o1 (stereo not given)
inactive: percent of DMSO control GFP [1] 103% | percent response of DMSO control [3] 101% | GFP response vs DMSO [4] 85.4% | vesicle binding response [5] 153% | inhibition [6] -0.43% | superoxide response (% of plate) [7] 95.5% | aptamer binding inhibition [8] 4% | response [9] 25.8% | inhibition [10] 14.3% | response [11] 1.6% | binding (% of control) [12] 102% | efflux inhibition (fraction of control) [13] 0.19 | inhibition [14] 7% | differentiation response [15] 0%
57.9%: double positive events [5]
